According to PubChem BioAssay (NCATS):
Records with an inconclusive call do not appear. A call without a number means that no potency is given here. Values without a mark were called inactive. Calls of active or inactive are those of the source. Calls come from the whole dose curve; as a rule, active = well fitted inhibition curve with a large enough effect; inconclusive = small, poorly fitted or top-dose-only effect; inactive = flat fitted curve, though single readings scatter.

Tests used:
[1] = system: 3D7; experiment: qHTS profiling for inhibitors of Plasmodium falciparum proliferation (AID 504749); note: nearly all actives have a fitted effect of over 60% in size; conditions: P. falciparum in erythrocytes, SYBR Green DNA, 72 h; series mostly up to 28.7 µM
Method in brief: (§1)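 In a 72 h erythrocytic culture (37 C, humidified, 5% CO2) at 2.5% hematocrit and 0.3% starting parasitemia, compounds were tested; SYBR Green I in detergent lysis buffer stained parasite DNA overnight.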

[2] = system: 7G8; experiment: as above; conditions: P. falciparum in erythrocytes, SYBR Green DNA, 72 h; series mostly up to 28.7 µM
Method in brief: as §1

[3] = system: AA1029; experiment: as above; conditions: P. falciparum in erythrocytes, SYBR Green DNA, 72 h; series mostly up to 28.7 µM
Method in brief: as §1

[4] = system: AS120; experiment: as above; conditions: P. falciparum in erythrocytes, SYBR Green DNA, 72 h; series mostly up to 28.7 µM
Method in brief: as §1

[5] = system: C2A; experiment: as above; conditions: P. falciparum in erythrocytes, SYBR Green DNA, 72 h; series mostly up to 28.7 µM
Method in brief: as §1

[6] = as above; conditions: P. falciparum in erythrocytes, SYBR Green DNA, 72 h; for activity, negative = inhibition: at 28.7 µM (top of the series)
Method in brief: as §1

[7] = system: ATS189; experiment: as above; conditions: P. falciparum in erythrocytes, SYBR Green DNA, 72 h; series mostly up to 28.7 µM
Method in brief: as §1

[8] = system: CP185; experiment: as above; conditions: P. falciparum in erythrocytes, SYBR Green DNA, 72 h; series mostly up to 28.7 µM
Method in brief: as §1

[9] = system: ATS95; experiment: as above; conditions: P. falciparum in erythrocytes, SYBR Green DNA, 72 h; series mostly up to 28.7 µM
Method in brief: as §1
Potency is the fitted concentration of half-maximal effect.

Structure (SMILES): COCCOC(=O)C1=C(C)NC(C)=C(C(=O)OC/C=C/c2ccccc2)C1c1cccc([N+](=O)[O-])c1 (stereo unspecified)
- Potency [1]: 12.6 µM (active)
- Potency [2]: 7.94 µM (active)
- Potency [3]: 8.91 µM (active)
- Potency [4]: 11.2 µM (active)

Structure (SMILES): OCCN1CCN(CCCN2c3ccccc3Sc3ccc(Cl)cc32)CC1
- Potency [2]: 4.47 µM (active)
- Potency [3]: 3.55 µM (active)
- Potency [4]: 3.98 µM (active)
- Potency [5]: inactive

Structure (SMILES): Cc1ccc2nc(N)[nH]c(=O)c2c1Sc1ccncc1
- Potency ([6]; parasite line A): 7.94 µM (active)
- Potency ([6]; parasite line B): 11.2 µM (active)
- Potency [2]: 5.62 µM (active)
- Potency [3]: 11.2 µM (active)
- Potency [4]: 4.47 µM (active)
- Potency [7]: 8.91 µM (active)
- Potency [5]: 11.2 µM (active)
- Potency [8]: 5.01 µM (active)

Structure (SMILES): CN1CCC[C@@H]1Cc1c[nH]c2ccc(CCS(=O)(=O)c3ccccc3)cc12
- activity, negative = inhibition ([6]; parasite line A): -0.0666%
- activity, negative = inhibition ([6]; parasite line B): -10.1%
- Potency [1]: inactive
- Potency [2]: 6.31 µM (active)
- Potency [8]: inactive

Structure (SMILES): NC1CCN(c2cccc(Cl)n2)CC1
- activity, negative = inhibition ([6]; parasite line A): 13.3%
- activity, negative = inhibition ([6]; parasite line B): 5.51%
- Potency [1]: inactive
- Potency [4]: inactive
- Potency [7]: inactive
- Potency [9]: inactive
- Potency [5]: inactive
- Potency [8]: inactive

Structure (SMILES): Nc1ccc(S(=O)(=O)Nc2ccc(Cl)nn2)cc1
- Potency [1]: inactive
- Potency [2]: inactive

Structure (SMILES): NC(=O)N/N=C/c1ccc([N+](=O)[O-])o1
- Potency ([6]; parasite line A): 12.6 µM (active)
- Potency [1]: 8.91 µM (active)
- Potency [2]: 10 µM (active)

Structure (SMILES): C[C@]12C[C@H](O)[C@H]3[C@@H](CCC4=CC(=O)CC[C@@]43C)[C@@H]1CC[C@@H]2C(=O)CO
- Potency [1]: inactive
- Potency [2]: inactive

Structure (SMILES): CNCCC(Oc1ccc(C(F)(F)F)cc1)c1ccccc1 (stereo unspecified)
- activity, negative = inhibition ([6]; parasite line A): -5.44%
- activity, negative = inhibition ([6]; parasite line B): -9.25%
- Potency [1]: inactive
- Potency [2]: 11.2 µM (active)
- Potency [8]: inactive

Structure (SMILES): CCCCCCCCCCCCCCCC(=O)NCCO
- activity, negative = inhibition ([6]; parasite line A): 5.7%
- activity, negative = inhibition ([6]; parasite line B): 4.77%
- Potency [1]: inactive
- Potency [3]: inactive
- Potency [4]: inactive
- Potency [7]: inactive
- Potency [9]: inactive
- Potency [5]: inactive
- Potency [8]: inactive

Structure (SMILES): CC[C@@]1(c2ccccc2)NC(=O)N(C)C1=O
- activity, negative = inhibition ([6]; parasite line A): -2.42%
- activity, negative = inhibition ([6]; parasite line B): 13.3%
- Potency [1]: inactive
- Potency [3]: inactive
- Potency [4]: inactive
- Potency [7]: inactive
- Potency [9]: inactive
- Potency [5]: inactive
- Potency [8]: inactive

Structure (SMILES): [Cl][In]([Cl])[Cl]
- activity, negative = inhibition ([6]; parasite line A): -23.4%
- activity, negative = inhibition ([6]; parasite line B): -19.4%
- Potency [2]: 2 µM (active)
- Potency [3]: inactive
- Potency [5]: inactive
- Potency [8]: inactive

Structure (SMILES): OCc1cc(C(O)CNCCCCCCOCCCCc2ccccc2)ccc1O (stereo unspecified)
- activity, negative = inhibition ([6]; parasite line B): -10.7%
- Potency [1]: inactive
- Potency [3]: inactive
- Potency [4]: inactive
- Potency [7]: inactive
- Potency [9]: inactive
- Potency [5]: inactive
- Potency [8]: inactive

Structure (SMILES): CSc1ccc2c(c1)N(CCC1CCCCN1C)c1ccccc1S2 (stereo unspecified)
- Potency [2]: 5.62 µM (active)
- Potency [3]: 10 µM (active)
- Potency [4]: 11.2 µM (active)
